Source: PubChem BioAssay
Pf Dd2 inh: blocks in vitro growth of P. falciparum Dd2; P. falciparum Dd2 growth, SYBR Green, 72 h; 4.3% of 120,000 active; Potency, µM (series often up to 28.9 µM), for inactives: top-dose activity, negative = inhibition, usual class: inhibitors; AID 1347417; active = well fitted inhibition curve with a large enough effect;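 note: plate controls were DMSO vehicle for no effect and reference drug for full effect; nearly all actives have a fitted effect of over 65% in size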
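Infected erythrocytes (Dd2, 0.3% parasitemia, 2.5% hematocrit final) are added to compound in RPMI-1640/Albumax II medium, grown 72 h at 37C in low oxygen, then lysed with saponin/Triton-X containing SYBR Green and read by fluorescence.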
Numbers without * were called inactive; i = inactive; [ ] = another dose, or the depositor's remark. The entries come from a sample that favours hits as a whole. Potency is the fitted concentration of half-maximal effect.

SMILES	Pf Dd2 inh
COC(=O)[C@@H]1Cc2c([nH]c3ccccc23)[C@H]2C[C@@H](NCCNC(C)=O)C[C@@H](c3ccccc3F)N21	-7%
OCC1CN(C2CCC2)CC12CCN(C1CCC1)CC2 (centres undefined)	1%
Cc1ccc(N2CCN(C(=O)NCc3noc4ccccc34)CC2C)cc1 (centres undefined)	2%
CCC(=O)NCC1c2cc(OC)c(OC)cc2CCN1C(=O)Nc1cccc(C)c1 (centres undefined)	i
O=C(NCCc1ccc(Cl)cc1)c1ccc2c(c1)N(Cc1ccccc1)CCS2	1%
O=C(N[C@H]1CCN2C(=O)c3cc(/C=C/c4ccc(O)cc4)ccc3NC(=O)[C@H]12)c1cnccn1	-21%
COc1ccccc1NCc1nnc2n1CCCCC2	20%
CC(=O)N1CC(CO)C2(CCN(Cc3ccc(F)cc3)CC2)C1 (centres undefined)	i
CC1CCN(C(=O)c2ccccc2OCC2CCCN(Cc3ccccn3)C2)CC1 (centres undefined)	i
Cc1cc(C)cc(NC(=O)Cn2c(-c3cccc(Cl)c3)nc(C)c(CCO)c2=O)c1	10µM*
COc1ccccc1C(=O)N1CC(Oc2ccc(F)cc2C)C1	-20%[44.1 µM]
Cc1ccc(-c2nccc3c(=O)cc(N4CCN(C)CC4)oc23)cc1	-15%[44.1 µM]
Cc1cc(C(=O)N2CCCC3(CCC(=O)N(Cc4cccnc4)C3)C2)n(C)n1 (centres undefined)	-3%
C=CCCC(CN1CCCC1)Oc1ccc(C(=O)NCC)cn1 (centres undefined)	3.2µM*
Cc1ccc(CNC(=O)c2ccc3c(c2)NC(=O)C(CS(=O)(=O)Cc2cccc(F)c2)N3)cc1 (centres undefined)	-21%
CC(C)CCNC(=O)Cn1cc(S(=O)(=O)Cc2ccc(F)cc2)c2ccccc21	51%
CCOc1ccc(CCNC(=O)Cn2nc(CC)n3c(cc4ccccc43)c2=O)cc1	-5%
COc1ccc(CCNC(=O)C(C)n2c(=O)cc(C(F)(F)F)c3c(C)nn(C)c32)cc1OC (centres undefined)	12%
O=C(COc1ccccc1F)Nc1nnc(SCc2cc(=O)c3ccccc3[nH]2)s1	i
CCN1c2cc(C(=O)NC3CCCC3)ccc2C(=O)N2CCCCC21 (centres undefined)	-10%
O=C(NCc1ccc(F)cc1)c1nc(-c2ccc(Cl)cc2Cl)c2ccccn12	-14%
NCc1ccccc1-c1ccc(OC(F)(F)F)cc1	11µM*
CCOC(=O)c1ccc(NC(=O)c2c(NCc3sccc3C)sc3c2CCCCC3)cc1	10µM*
CCn1c2c(c(=O)n3ncc(C(=O)Nc4ccc(C(=O)OC)cc4)c13)CN(Cc1ccc(OC)cc1)CC2	10µM*
Cc1ccc([C@H]2C[C@@H](O)[C@@H](O)[C@@H]2NS(C)(=O)=O)cc1	-11%[44.1 µM]
SMILES	Pf Dd2 inh
COc1ccc(NC(=O)Cn2nc3c(cc2=O)CCCCC3)cc1Cl	-19%
COc1ccc(C(=O)N[C@@H]2CCC[C@@H]2C(=O)NCc2cc(OC)ccc2OC)cc1	-5%
O=C(Cn1c(=O)n(CC2CCC(C(=O)NCCc3ccccc3)CC2)c(=O)c2ccccc21)Nc1ccccc1 (centres undefined)	-11%
Cc1ccc(/C=C/C(=O)Nc2ccc3nc(N4CCC(C)CC4)cc(C)c3c2)cc1	-5%
O=C1NC(=NC2CCCCC2)C2(CCN(Cc3cccnc3)CC2)N1c1cc(F)cc(F)c1	43%
CC(C)(C)CC(=O)NC[C@H]1OC[C@@H](NC2CCNCC2)[C@@H]1O	10%[44.1 µM]
c1ccc(OCc2noc(-c3ccc(NC4CCSC4)nc3)n2)cc1 (centres undefined)	10µM*
Cc1nn(-c2ccc(C(C)C)cc2)c(C)c1[C@@H]1C=C[C@@H](NC(=S)NC2CCCCC2)C1	-9%
Cc1ccc(NC(=O)C2CCCN2S(=O)(=O)c2ccc3c(c2)n(C)c(=O)c(=O)n3C)cc1C (centres undefined)	-15%
O=C(CCc1c[nH]c2ccccc12)Nc1cccc(-c2nnc3n2CCCC3)c1	3.2µM*
Cc1ccc(CCNC(=O)CS(=O)Cc2nc(-c3ccccc3Cl)oc2C)cc1 (centres undefined)	-8%
CNC(=O)[C@@H]1C[C@H](Oc2ccccc2)CN1C(=O)CCCc1c[nH]c2ccccc12	-7%
CCn1cc(C(=O)N2CCN(c3ccccc3OC)CC2)c(=O)c2cc(S(=O)(=O)N3CCCCC3)ccc21	-8%
CCOC(=O)c1c(S(=O)(=O)N2CCCC(C(=O)Nc3ncccc3C)C2)c(C)n(C)c1C (centres undefined)	i
O=C(C1[C@H]2CNC[C@@H]12)N1CCC(c2nccn2Cc2ccncc2)CC1 (some centres undefined)	-3%
O=C(NCc1ccc2c(c1)OCO2)c1nc(-c2cccc(C(F)(F)F)c2)c2ccccn12	i
CCc1ccccc1NC(=O)N(C)CCc1c(C)nn(C)c1C	16%
CCc1cccc(NC(=O)Nc2csc3c2CCCC3)c1	10µM*
CNCCNC(=O)C1CCN(c2nc(-c3ccccc3)nc3c2CCC3)CC1	13µM*
O=C1Nc2ccccc2CN(Cc2ccc(Cl)cc2)C12CCNC2 (centres undefined)	10µM*
CC(C)C(=O)N1CCCN(S(=O)(=O)c2ccccc2)CCC(=O)NCC1	-14%
COc1cc(OC)c(NC(=O)N2CCc3cc(OC)c(OC)cc3C2CC(=O)O)cc1Cl (centres undefined)	9%
O=C(c1cccn2c(=O)c3cc(Cl)ccc3nc12)N1CCN(c2ccccc2F)CC1	i
O=C(NCCCN1CCc2ccccc2C1)C1Cn2cccc2C(=O)N1Cc1ccccc1 (centres undefined)	0.89µM*
O=C(Nc1ccc(N2CCC(NCC(c3ccncc3)N3CCOCC3)CC2)cc1)C1CCCC1 (centres undefined)	-9%
SMILES	Pf Dd2 inh
O=C(CN1C(=O)NC2(CCOCC2)C1=O)NCCc1cccs1	25%
COc1cc(OC)c(NC(=O)NCc2ccc3c(c2)CCN3C(C)=O)cc1Cl	24%
O=C(Cc1ccc(Br)cc1)N1CCCN(C(=O)C2CC2)c2ccccc21	i
COc1ccc2oc(=O)c(C(=O)NCCc3c(C)[nH]c4ccc(C)cc34)cc2c1	-24%
CC(C)Oc1ccc(CNC(=O)C2CCN(C(=O)c3sccc3-n3cccc3)CC2)cc1	-17%
COc1ccc2c(CNCc3ccco3)c(C(=O)O)n(Cc3ccccc3)c2c1	-8%
CC1=C[C@@H](CO)[C@H](C(C)C)C[C@H]1Cc1nnc(-c2ccc(N(C)C)cc2)o1	2µM*
CCCOC(=O)c1ccc(Nc2c(C(=O)OCC)cnc3c(C)cc(Cl)cc23)cc1	-24%
Cc1sc(NC(=O)COc2ccc(C(C)(C)C)cc2)c(C(=O)OC(C)C)c1C	28%
COc1ccc(C(=O)N[C@@H]2CCC[C@@H]2C(=O)N2CCCC2)cc1	-20%
NCCCC(=O)N1CCC2(CC1)CN(C(=O)Cc1ccccc1)CCO2	5%
CCOC(=O)c1ccc(NC(=O)c2cnn(-c3ccc(C)cc3C)c2C2CCN(C(=O)OC(C)(C)C)CC2)cc1	13µM*
COc1ccc(CCNC(=O)CN(c2cc(C(F)(F)F)ccc2Cl)S(C)(=O)=O)cc1	5%
O=C(c1cccc(Br)c1)N1CCN(c2cc(-c3ccc(F)cc3)[nH]n2)CC1	i
CN(C)CCN(C)C(=O)c1ccc(-c2ncc3cnc(-c4ccccc4)cn23)cc1	-24%[44.1 µM]
